Where a chain is given by its changes, count along the chain named. In all, about 24,000 sequences were measured (“enrichment r”: median about 0.99, highest 2% from about 3.7 on). For the sample, the highest values were picked, then their nearest neighbours and some sequences at random.
T1: UNK ZnF1-3 (human, UniProt Q9C0B0 31-174)
T1 sequence: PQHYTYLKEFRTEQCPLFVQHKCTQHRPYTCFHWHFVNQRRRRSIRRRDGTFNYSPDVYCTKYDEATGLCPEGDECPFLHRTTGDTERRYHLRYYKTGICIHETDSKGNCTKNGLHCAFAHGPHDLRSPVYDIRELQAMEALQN

B1: 9136497_9143069_760_3pUTR_ENSMUSG00000033499_ENSMUST00000091829|mouse|control|control (ssRNA)
RNA: GGGAGUUCUACAGUCCGACGAUCCAGAAUUCCAAUGUUUUUUUAAGUACUUCCCGAGGGUCUUCCUGGCUUUCUGGUUGAGACUCAUUUCCUCCCGUAUCGUUGUUCUCAGGCAGAGGUUCAUAUUCUGAAUGGUCCAGAGCCCAACAGAGGAUUGAGCAUCA
B2: 40924096_40924216_925_3pUTR_ENSMUSG00000028423_ENSMUST00000098143|mouse|control|control (ssRNA)
RNA: GGGAGUUCUACAGUCCGACGAUCUCGUUGGUCUUUCUCUAAGAUUAUCCUUUGGAAUGGGGGACAUGUUGGUUUUGGGCCCUGCAUUUAUAUGCCGCUGACUCUCCUGUUUUGGUGGGUUCCUGCCUGGCCGUGGUCUGGCCCCAACAGAGGAUUGAGCAUCA
B3: chr14:89307221:89307222:+_ENSG00000165533_ENST00000346301|hu_mus|hu_hu_hu_mus_False|98_98 (ssRNA)
RNA: GGGAGUUCUACAGUCCGACGAUCUCCUGUUUGGUUAGUUCCAGGGAGCUUCAAAGAUGUGCCAGGGCGUGGGACCUGAGCAAUAGCAUUUUCAUCCAGGAUCAUUUCAGCAAUUCCUUCCUGGUCCACAUCAAUUUCAUCUAUCAACAGAGGAUUGAGCAUCA
B4: chr7:151048522:151048523:+_ENSG00000013374_ENST00000566856|hu_mus|motif|central (ssRNA)
RNA: GGGAGUUCUACAGUCCGACGAUCCUGUUUCUUAUUUAUUACGAUCUUGAUGUAAUUUUCUUGAAAUCCGAAAGUUUCAGCGGUUUGACACCUCAGGUCUCUACCAGUGACAUGCAAGCGGGUCUCCAACAAGCUUUUCUUAUCCAACAGAGGAUUGAGCAUCA
B5: chr18:33597908:33597909:-_ENSMUSG00000042834_ENSMUST00000171533|mus_mus|FALSE|FALSE (ssRNA)
RNA: GGGAGUUCUACAGUCCGACGAUCUACAUCAAAAGAGUACAUGGGUAAAAUAUAGAUAUACAGACAAUUGAUGAACAUAAACUACUAGGCUUGUUACAUCUAAAUGAAGAAAAAAAAAAACCGUGGGGGGGACUCUCAGCCUCUCAACAGAGGAUUGAGCAUCA
B6: chr2:160775391:160775392:-_ENSMUSG00000057133_ENSMUST00000039782|mus_hu|motif|central (ssRNA)
RNA: GGGAGUUCUACAGUCCGACGAUCAAUGAGUCCAGGAGAUACUCCUGGGAUGAGAAAUGGGUUAAAAGCCACAGGACGGCGGGUAGUUAUUGCAGGUUCAGACUGAUCAGAAAAUGGACCUGGACCAGGCUUGUCCUCAGCUAACAACAGAGGAUUGAGCAUCA
B7: chr2:29001751:29001752:+_ENSG00000213639_ENST00000296122|perfect_dup|motif|central (ssRNA)
RNA: GGGAGUUCUACAGUCCGACGAUCAGCCAAUAGCAAACAAAUGGUUUCCAAAGACUGCUUUCCUCUGUCCACAUAAUCUCCGGAGAAAAGAUAGUUGGCUUCUGGUGGGAAACCUCCAUAUUCAAAUAAUCUCAGUAAAUCUGUCAACAGAGGAUUGAGCAUCA
B8: chr1:38489269:38489270:+_ENSG00000183520_ENST00000537711|hu_hu|FALSE|FALSE (ssRNA)
RNA: GGGAGUUCUACAGUCCGACGAUCUUUGAAGUUACUAGAAAACGACAACAGAUUUUUGAUACAGAAUGACAAGGCUUAUCUAUAACACGUCAACGUUUUCGACGACUCUGAAAUUUAUAAAUAGCUGGGGAGUUCACCGUUUCUCAACAGAGGAUUGAGCAUCA
B9: chr18:33597908:33597909:-_ENSMUSG00000042834_ENSMUST00000171533|mus_mus|motif|central (ssRNA)
RNA: B5 RNA with U82G, A83G, U85G, A86G
B10: chr2:160775391:160775392:-_ENSMUSG00000057133_ENSMUST00000039782|mus_hu|FALSE|FALSE (ssRNA)
RNA: B6 RNA with G77U, G78A, G80U, G81A
B11: chr3:35977374:35977375:+_ENSMUSG00000027710_ENSMUST00000011492|mus_hu|motif|central (ssRNA)
RNA: GGGAGUUCUACAGUCCGACGAUCCACAGGUAUCUUGGUGUUUUCAAAAUGGACUUCACAAGUGUUGGAGCCCCGAAUGCCGGAUUUAUCUUCGGGUUUCCCAUUAGUGACUCCACCAAAGUCUCUUUCUACUAUGAAUGCUGUCAACAGAGGAUUGAGCAUCA
B12: chr2:24917620:24917621:+_ENSMUSG00000006476_ENSMUST00000102931|mus_mus|motif|central (ssRNA)
RNA: GGGAGUUCUACAGUCCGACGAUCAGUAAUGCUGCUUCCCUUCAAAUUGUUUCAGGGGUGUAAAAAAAUUGCACUUAUUUCGGUGAACCCCAUGGAGGGGAUCCCCAAUGCUGCUGCCUCCAGGCGAGGCAUGACAGGUCAAUGCAACAGAGGAUUGAGCAUCA
B13: chr5:10264850:10264851:+_ENSG00000150753_ENST00000503026|hu_hu|FALSE|FALSE (ssRNA)
RNA: GGGAGUUCUACAGUCCGACGAUCUUCUCAAUGUCUUCAUUCUUCAGAUUCUCCAGGCUUACGAAUGUCAUCAAUCUUCAAAAUCAUUCUAACCAUUUGUGUUGCAAGAGAUAUCUGUUGCUUUUUGCCAAUCAAGGUUUCUAUCAACAGAGGAUUGAGCAUCA
B14: chr4:34514055:34514056:+_ENSMUSG00000028291_ENSMUST00000084299|mus_mus|FALSE|FALSE (ssRNA)
RNA: GGGAGUUCUACAGUCCGACGAUCCUGGGGAGGAGGUGCAGCAAUAAACAUUUGUUAAAAAGACUGAUAGAAUAAAUAAAACUACCAAAAAAUAAUAAAGAAAAUCAUAUAAACCCAUUCUGAAACCCCAAGAAAAGUCCUGAACAACAGAGGAUUGAGCAUCA
B15: 85396044_85398007_762_3pUTR_ENSMUSG00000021549_ENSMUST00000109552|mouse|control|control (ssRNA)
RNA: GGGAGUUCUACAGUCCGACGAUCCACCAAUGUAGUAAUCACCACACAUAGCAAUAAUCCUAAAAUGAUUGACAACAUUUGUCUGACUAAGGAAUGAAAGUACAAAGGACCCCGGCCUCCGAUCACUCUCUCUUAUAAGAUAGCCAACAGAGGAUUGAGCAUCA
B16: chr12:75046761:75046762:+_ENSMUSG00000021109_ENSMUST00000021530|mus_mus|FALSE|FALSE (ssRNA)
RNA: GGGAGUUCUACAGUCCGACGAUCAUAUAGAAAAUAUAAAUAGACUGCUGAGCCACCAGUGUCCAAAAAUAACCAACAGAAACAAAAACCCAACAAACAACAACAACUGAACAAAAACAUUAACAAUCAAAAGGAAUGAGAUUACAACAGAGGAUUGAGCAUCA
B17: chr6:13786029:13786030:-_ENSMUSG00000048216_ENSMUST00000115492|mus_mus|FALSE|FALSE (ssRNA)
RNA: GGGAGUUCUACAGUCCGACGAUCAAAAACUCUCCAAUAGCAGGCCACCAGGUAGGGACCCCACAAGGUUAGGAAGAGGAAAGUCAUUAUAUAAAACAUUCUGCUGAUUCUUUUCUCCAUUUUGAACUCAUCCAAGACCAAUAGCAACAGAGGAUUGAGCAUCA
B18: chr4:34514055:34514056:+_ENSMUSG00000028291_ENSMUST00000084299|mus_mus|motif|central (ssRNA)
RNA: B14 RNA with U82G, A83G
B19: chr2:166767530:166767531:+_ENSMUSG00000002718_ENSMUST00000002790|mus_mus|FALSE|FALSE (ssRNA)
RNA: GGGAGUUCUACAGUCCGACGAUCAAAUAUUUCUUGUAAUGCUAGUGCCCCAUACUUAAUGCAAUAUAAGUUAAUAAACACUAAGAAACUCUUGAUAAACUUGGUGGUCUUGGAGUUUUGCAGUCUCUGGAAUAGUAGAAUGAACAACAGAGGAUUGAGCAUCA

biological target: T1, UNK ZnF1-3; assay: nsRBNS (natural sequence RNA bind-n-seq); RBNS binding buffer (assumed for nsRBNS): 25 mM Tris pH 7.5, 150 mM KCl, 3 mM MgCl2, 0.01% Triton X-100, 500 ug/ml BSA, 20 U/ml SUPERase-In, 4 C; UNK is unkempt and MSI1 is Musashi-1; names of the RNAs are library labels; protein concentration not given here; high values mean tight binding

| Binder | binding signal [enrichment R] |
| --- | --- |
| B1 | 0.744 |
| B2 | 0.527 |
| B3 | 0.79 |
| B4 | 0.692 |
| B5 | 7.83 |
| B6 | 1.1 |
| B7 | 1.36 |
| B8 | 1.2 |
| B9 | 6.83 |
| B10 | 0.911 |
| B11 | 0.637 |
| B12 | 1.02 |
| B13 | 0.579 |
| B14 | 8.55 |
| B15 | 0.49 |
| B16 | 3.57 |
| B17 | 1.71 |
| B18 | 15.2 |
| B19 | 1.05 |
